Laboratory results published in PubChem BioAssay (EPA / NIEHS).
Values joined by “and” are separate entries in the source; they are usually repeats but may differ in a detail not shown here. Equal entries are not always repeated. Active and inactive are the calls of the source. The calls were made as follows: active = hit-call score of the fitted dose curve at least 0.9, where 1 is the maximum; inactive = score below 0.9.

These compounds were tested on urokinase plasminogen activator (uPA), PLAU (gene 5328) (assay: BSK_BE3C_uPA: BioMAP Diversity Plus: BE3C Assay for urokinase plasminogen activator (uPA) Biomarker Activity (AID 2283038)). Settings: primary human bronchial epithelial cells; actives raise or lower the signal.
Method: BSK_BE3C is a cell-based, multiplexed-readout assay that uses bronchial epithelial cell, a human lung primary cell, with measurements taken at 24 hours after chemical dosing in a 96-well plate.BSK_BE3CA is an assay component measured in the BSK_BE3C assay. It measures uPA antibody related to regulation of gene expression using ELISA technology.Data from the assay component BSK_BE3CA was analyzed into 1 assay endpoint. This assay endpoint, BSK_BE3CA, was analyzed with bidirectional fitting relative to DMSO as the negative control and baseline of activity. Using a type of binding reporter, gain or loss-of-signal activity can be used to understand changes in the signaling as they relate to the gene PLAU. Furthermore, this assay endpoint can be referred to as a primary readout, because this assay has produced multiple assay endpoints where this one serves a signaling function. To generalize the intended target to other relatable targets, this assay endpoint is annotated to the protease intended target family, where the subfamily is serine protease.
The levels of cell surface (or secreted, indicated by the prefix "s") biomarker endpoints were measured by ELISA. Overt cytotoxicity to cells in confluent adherent cultures (all systems other than the BT system) was assessed by measuring total protein levels using sulforhodamine B (SRB) staining in parallel cultures at the time of biomarker measurements, indicated as SRB endpoints. For proliferation assays for adherent cell types, individual cell types are cultured at sub-confluence and relative cell numbers quantified by SRB staining at time points optimized for each system (48 h: 3C and CASM3C systems; 72 h: BT and HDF3CGF systems; 96 h: SAg system). SRB was performed by staining cells with 0.1% SRB after fixation with 10% TCA and reading wells at 560 nm.Viability and proliferation of PBMC (T cells) was quantified by Alamar Blue reduction for the SAg and BT systems. For PBMC viability (referred to as PBMC Cytotoxicity within the assay endpoint names), cells were plated (75,000/well in a 96-well plate) and then chemical samples added for 1 h before addition of activators, SEB and TSST-1 (20 ng/mL final concentration each). Cells were incubated for 90 h. Then, Alamar Blue (20 uL/well) (Invitrogen, Cat DAL1100) was added for 6 h, and the plates were read with a fluorescence microplate reader at 546/580 nm (excitation/emission). For PBMC proliferation, cells were plated and activated as above but incubated for only 16 h prior to addition of Alamar Blue. Plates were read after 6 h.

Structure (SMILES) | outcome | AC50
O=C(O)C(F)(F)C(F)(F)C(F)F | inactive | –
CCN(CC)c1ccc2c(C)cc(=O)oc2c1 | inactive | –
CCCCCCC(C)OC(=O)CCCCC(=O)OC(C)CCCCCC (stereo not given) | inactive | –
Oc1ccc(Nc2ccccc2)cc1 | inactive | –
FC(F)(F)C(F)(F)C(F)(F)CI | inactive | –
CCc1ccc(C(c2ccc(CC)cc2)C(Cl)Cl)cc1 | inactive | –
O=S(=O)(OCCOC(F)(F)F)C(F)(F)F | inactive | –
CCCCCCOC(=O)c1ccccc1O | inactive | –
NC(=O)C(F)(F)C(F)(F)C(F)(F)C(F)(F)F | inactive | –
CCCCCCCCCCCCCCCC[N+](C)(C)Cc1ccccc1 | – | 13.2 µM (active)
O[Si](c1ccccc1)(c1ccccc1)c1ccccc1 | inactive | –
COC(=O)CCC(F)(F)C(F)(F)C(F)(F)C(F)(F)F | inactive | –
O=C(CC(=O)C(F)(F)C(F)(F)F)C(F)(F)F | inactive | –
O=C(O)C(F)(F)C(F)(F)C(F)(F)C(F)(F)C(F)(F)C(F)(F)C(F)(F)C(F)(F)C(F)(F)C(F)(F)C(F)(F)C(F)(F)F | inactive | –
C=CC(F)(F)C(F)(F)C(F)(F)C(F)(F)C(F)(F)C(F)(F)C(F)(F)C(F)(F)F | inactive | –
FC(F)(F)C(F)(F)C(F)(F)C(F)(F)C(F)(F)C(F)(F)C(F)(F)I | inactive | –
O=S(=O)(O)C(F)(F)C(F)(F)C(F)(F)C(F)(F)C(F)(F)C(F)(F)C(F)(F)F | inactive | –
CCCCC(CC)COP(=O)(O)OCC(CC)CCCC (stereo not given) | inactive | –
O=C(O)C=C(C(F)(F)F)C(F)(F)F | inactive | –
CC(CCl)OP(=O)(OC(C)CCl)OC(C)CCl (stereo not given) | inactive | –

Structure (SMILES) | outcome | AC50
Nc1ccc([N+](=O)[O-])cc1O | inactive | –
FC(F)(F)C(F)(F)C(F)(F)C(F)(F)CCI | inactive | –
O=C(O)C(F)(F)C(F)(F)F | inactive | –
CCCCCCCOC(=O)c1ccccc1C(=O)OCCCCCCC | inactive | –
CCCCNc1ccccc1 | inactive | –
O=S(=O)(OCC(F)F)C(F)(F)F | inactive | –
C=CC(=O)OCC(F)(F)C(F)(F)C(F)(F)C(F)(F)COC(=O)C=C | – | 8.4 µM (active) and 8.81 µM (active)
O=C(O)C(F)(F)C(F)(F)C(F)(F)C(F)(F)C(F)(F)C(F)(F)C(F)(F)C(F)(F)C(F)(F)C(F)F | – | 16.5 µM (active) and 10.6 µM (active)
FC(F)(Br)C(F)(F)C(F)(F)C(F)(F)C(F)(F)C(F)(F)Br | inactive | –
OCCCC(F)(F)C(F)(F)C(F)(F)C(F)(F)C(F)(F)C(F)(F)C(F)(F)F | – | 46.5 µM (active) and 47.5 µM (active)
O=C(O)C(F)(F)C(F)(F)C(F)(F)C(F)(F)C(F)(F)C(F)(F)C(F)(F)C(F)(F)C(F)(F)C(F)(F)C(F)(F)C(F)(F)C(F)(F)F | inactive | –
FC(F)(I)C(F)(F)C(F)(F)C(F)(F)I | inactive | –
C=C(C)C(=O)OCC(F)(F)C(F)(F)C(F)(F)C(F)(F)C(F)(F)C(F)(F)C(F)(F)F | inactive | –
FC(F)(F)C(F)(F)C(F)(F)C(F)(F)C(F)(F)C(F)(F)C(F)(F)Br | inactive | –
FC(F)(F)C(F)(F)C(F)(F)C(F)(F)C(F)(F)C(F)(F)C(F)(F)C(F)(F)CCS | inactive | –
FC(F)(F)C(F)(F)C(F)(F)C(F)(F)C(F)(F)CCI | inactive | –
CCO[Si](CCC(F)(F)C(F)(F)C(F)(F)C(F)(F)C(F)(F)C(F)(F)F)(OCC)OCC | inactive | –
O=C(O)C(F)(OC(F)(F)C(F)(OC(F)(F)C(F)(OC(F)(F)C(F)(F)C(F)(F)F)C(F)(F)F)C(F)(F)F)C(F)(F)F (stereo not given) | inactive | –
O=C(O)C(F)(F)C(F)(F)C(F)(F)C(F)(F)F | inactive | –
O=P(O)(O)OCCC(F)(F)C(F)(F)C(F)(F)C(F)(F)C(F)(F)C(F)(F)F | inactive | –
